AGP1-GFP MLPCN: alters AGP1-GFP fluorescence in TOR pathway yeast screen. GFP response vs DMSO, % at 10 µM. 0.02% of 320,000 active. AID 2066. S. cerevisiae AGP1-GFP multiplex flow cytometry, 3 h; GFP as percent of DMSO wells;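 active means GFP response relative to DMSO above a set limit, near screen average plus 3 SD, cut at about 150% in these data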;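 further: median GFP channel fluorescence of the gated AGP1 strain per well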
LAP4-GFP MLPCN: yeast TOR pathway LAP4-GFP modulation. AID 2023. GFP response vs DMSO, % at 10 µM. S. cerevisiae LAP4-GFP multiplex, flow cytometry GFP, 3 h; median GFP as percent of DMSO wells. 0.34% of 320,000 active;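 active means GFP response vs DMSO above a set limit, about the screen mean plus 3 SD, cut at about 150% in these data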
MEP2 TOR yeast: yeast TOR pathway MEP2-GFP modulation; S. cerevisiae MEP2-GFP strain, flow cytometry GFP, 3 h; 100% = DMSO control level; 0.51% of 330,000 active; GFP response vs DMSO, % at 10 µM; AID 2016;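 active means GFP response versus DMSO above a set limit, roughly screen mean plus 3 SD, cut at about 180% in these data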;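 further: median GFP fluorescence of the barcode-gated MEP2-GFP cells per well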
CIT2 TOR yeast: modulators of TOR pathway CIT2-GFP in S. cerevisiae. S. cerevisiae CIT2-GFP strain, flow cytometry, 3 h; 100 means same as DMSO wells. GFP response vs DMSO, % at 10 µM. 0.065% of 320,000 active. AID 2029;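 active means GFP response relative to DMSO above a set limit, near the screen mean plus 3 SD, cut at about 150% in these data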;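 further: ratio of well median GFP fluorescence to mean of DMSO wells on the plate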
RPL19A-GFP yeast: alters RPL19A-GFP fluorescence in TOR pathway yeast screen | S. cerevisiae RPL19A-GFP strain, flow cytometry, 3 h; stronger effect = lower value | percent response vs DMSO, % at 10 µM | 0.3% of 330,000 active;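 active means percent response vs DMSO below 50%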;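 further: median channel GFP fluorescence of the barcoded RPL19A-GFP strain; ratio of sample median GFP to plate DMSO average so 100% = DMSO; lower means less RPL19A-GFP as with rapamycin TOR inhibition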
LAP4-GFP pick2: yeast LAP4-GFP modulation, second cherry pick; shares compounds with LAP4-GFP MLPCN; S. cerevisiae LAP4-GFP strain, flow cytometry GFP, 3 h; GFP response vs DMSO, % at 10 µM; 20% of 590 active;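 active means GFP signal as percent of the solvent control above about 150%, meaning raised reporter expression, limit read from the data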;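 further: ratio of well median GFP fluorescence to plate DMSO mean so 100% = DMSO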
MEP2 cherry2: reconfirmed MEP2-GFP TOR pathway modulator in yeast | 10% of 590 active | S. cerevisiae MEP2-GFP strain, flow cytometry GFP, 3 h | shares compounds with LAP4-GFP MLPCN | AID 2622 | GFP response vs DMSO, % at 10 µM;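 active means GFP signal above 150% of the solvent control wells, that is a rise of more than half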;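 further: median channel GFP fluorescence of all gated yeast cells per well; ratio of median GFP to plate DMSO average so 100% = DMSO level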
RPL19A-GFP pick2: yeast RPL19A-GFP TOR reporter modulation, second cherry pick | shares compounds with LAP4-GFP MLPCN | S. cerevisiae RPL19A-GFP strain, flow cytometry GFP, 3 h; stronger effect = lower value; 100% means same as DMSO wells | GFP response vs DMSO, % at 10 µM | 3% of 590 active | AID 2623;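 active means under 65% GFP response relative to DMSO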;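 further: median GFP channel fluorescence per well over the all cells gate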
CIT2-GFP pick2: second confirmation of modulators of TOR reporter CIT2-GFP in yeast. GFP response vs DMSO, % at 10 µM. S. cerevisiae CIT2-GFP strain, flow cytometry GFP, 3 h; DMSO control wells read 100%. 8% of 590 active. shares compounds with LAP4-GFP MLPCN. AID 2624;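 active means GFP response vs DMSO above about 150%, limit read from the data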;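 further: median green fluorescence per well over all gated yeast cells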
AGP1 GFP CP2: second confirmation of modulators of TOR reporter AGP1-GFP in yeast. shares compounds with LAP4-GFP MLPCN. S. cerevisiae AGP1-GFP strain, flow cytometry GFP, 3 h. 590 tested, under 10 active. percent response vs DMSO, % at 10 µM;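 active means over 150 percent of DMSO response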;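 further: median GFP channel fluorescence over all cells without mother daughter split; sample median GFP divided by mean DMSO control so 100% equals DMSO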
s288c autofluor: compound is autofluorescent in yeast s288c cells. shares compounds with LAP4-GFP MLPCN. S. cerevisiae s288c, 520 nm autofluorescence, flow cytometry, 3 h; stronger effect = higher value; zero means same as solvent-only cells. fluorescence change (kMESF span) at 33 µM. 610 tested, under 10 active. AID 2757;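 active means fluorescence span over the dose series, or activity score, above about 33, limit read from the data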
s288c autofl DR: counter-screen for autofluorescence of TOR hits in yeast s288c; S. cerevisiae s288c parental, compound autofluorescence, flow cytometry, 3 h; fluorescence change (span) at 33 µM; 110 tested, under 10 active; shares compounds with LAP4-GFP MLPCN;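 active means fluorescence change span, or the activity score built from it, above 25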
TORC1 bypass: stops wildtype yeast growth while TORC1 bypass cells still grow | 120 tested, under 10 active | AID 504456 | S. cerevisiae BY4741 spot growth rating, 48-72 h; stronger effect = lower value | growth rating (0-3) at 30 µM | shares compounds with LAP4-GFP MLPCN;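 active means growth rating at most 1 for wild type yeast while the TORC1 bypass strain still grows fully, rated 3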
The depositor's hits bear a star; ? = inconclusive; . = no result given; [ ] = another dose, or the depositor's remark. Rows were chosen to be rich in hits. Some 0.89% of all compounds tested hit in one or more screens of this group.

SMILES	AGP1-GFP MLPCN	LAP4-GFP MLPCN	MEP2 TOR yeast	CIT2 TOR yeast	RPL19A-GFP yeast	s288c autofluor	others
N/C(=N\OC(=O)c1ccccc1Cl)c1ccccc1	81	100	97	97	95	.
O=C(CCSCc1ccccc1Cl)NC1CCCCC1	107	107	103	108	109	.
O=C1/C(=C/C=C/c2ccccc2)Oc2c1ccc(O)c2CN1CCN(CCO)CC1	97	103	99	94	97	.
CC(=O)c1sc2nc(-c3cccs3)ccc2c1N	65	175*	122	104	81	.	LAP4-GFP pick2=96;MEP2 cherry2=97;RPL19A-GFP pick2=100;CIT2-GFP pick2=106;AGP1 GFP CP2=96
Oc1c(C(Nc2nc3ccccc3s2)c2ccco2)ccc2cccnc12 (configuration not stated)	86	203*	103	83	91	0.3
CC(=O)N1CCN(C(=O)c2ccc(NS(=O)(=O)c3ccc4c(c3)OCCO4)cc2)CC1	100	100	99	92	97	.
CCCOc1ccc(C(=O)NNC(=S)NC(=O)c2ccccc2)cc1	113	152*	94	100	108	1
Nc1c(C(=O)O)sc2nc3c(cc12)CCCC3	113	113	99	99	99	.
CC(NC(=O)c1ccco1)C(=O)N1CCCCC1 (configuration not stated)	113	91	110	150*	100	.	LAP4-GFP pick2=100;MEP2 cherry2=103;RPL19A-GFP pick2=101;CIT2-GFP pick2=100;AGP1 GFP CP2=98
Cc1ccc(/C=C/C(=O)c2ccccc(=O)c2O)c(C)c1	20	106	181*	103	64	0.91
COc1cccc(NC(=O)Cc2ccccc2)c1	78	108	86	87	98	.
O=C(c1ccc(NS(=O)(=O)c2cccc3cccnc23)cc1)N1CCCCC1	?	?	?	?	50*[may fluoresce violet]	.
O=C(CN(C1CCCCC1)S(=O)(=O)c1ccc(Cl)cc1)N1CCOCC1	48	90	150	96	54	.	LAP4-GFP pick2=99;MEP2 cherry2=100;RPL19A-GFP pick2=98;CIT2-GFP pick2=99;AGP1 GFP CP2=97
Oc1c(I)cc(I)c2cccnc12	96	238*	111	148	100	1.2	LAP4-GFP pick2=167*;MEP2 cherry2=147;RPL19A-GFP pick2=82;CIT2-GFP pick2=113;AGP1 GFP CP2=94;s288c autofl DR=0.9;TORC1 bypass=3
COc1ccccc1NC(=O)CC(=O)c1ccccc1	92	103	116	100	104	.	LAP4-GFP pick2=101;MEP2 cherry2=101;RPL19A-GFP pick2=97;CIT2-GFP pick2=106;AGP1 GFP CP2=91
CCOC(=O)COc1c(Cl)cc(C2NC(=S)NC(c3ccccc3)=C2C(C)=O)cc1OCC (configuration not stated)	101	91	105	99	106	.
Cc1cc(Cl)ccc1N(CC(=O)NCCSCc1ccco1)S(C)(=O)=O	45	98	166	100	60	.	LAP4-GFP pick2=101;MEP2 cherry2=96;RPL19A-GFP pick2=102;CIT2-GFP pick2=117;AGP1 GFP CP2=96
Cc1cccc(NC(=O)NC2CCCc3ccccc32)c1 (configuration not stated)	94	94	94	104	94	.
O=C(CC(=O)c1ccccc1)Nc1cc(C(F)(F)F)ccc1Cl	94	99	105	92	106	.	LAP4-GFP pick2=100;MEP2 cherry2=112;RPL19A-GFP pick2=101;CIT2-GFP pick2=102;AGP1 GFP CP2=99
CC1CCN(S(=O)(=O)c2ccc(C(=O)N3CCCC(C(F)(F)F)C3)cc2)CC1 (configuration not stated)	99	100	99	91	96	.
CN(O)/C=c1/ccc2c(n1)C(=O)C=CC=2	87	275*	98	116	90	0.21
COc1ccc(Cl)cc1C(Nc1cccnc1)c1ccc2cccnc2c1O (configuration not stated)	106	192*	99	90	85	1
CCCCN1C[C@H](Cc2ccccc2)[C@@H](CC(=O)NCc2ccc(OC)cc2)C1=O	102	159*	141	101	88	.	LAP4-GFP pick2=97;MEP2 cherry2=100;RPL19A-GFP pick2=102;CIT2-GFP pick2=106;AGP1 GFP CP2=105
COCC(C)NS(=O)(=O)c1ccc(NC(=O)c2ccccn2)cc1 (configuration not stated)	107	107	103	105	103	.
O=C(NC1=NCCS1)c1cccc(F)c1	96	102	101	100	100	.
SMILES	AGP1-GFP MLPCN	LAP4-GFP MLPCN	MEP2 TOR yeast	CIT2 TOR yeast	RPL19A-GFP yeast	s288c autofluor	others
COc1ccc(N=Nc2ccc(O)c3ncccc23)cc1	98	215*	116	102	96	0.51
O=C(CC(=O)c1ccccc1)Nc1ccc(Cl)cc1	106	127	122	103	114	.	LAP4-GFP pick2=100;MEP2 cherry2=103;RPL19A-GFP pick2=103;CIT2-GFP pick2=92;AGP1 GFP CP2=98
O=C(c1ccc(Cl)cc1)N1CCN(c2cccc3[nH]ccc23)CC1	98	259*	87	91	65	-0.2
O=C1N(c2ccccc2C(F)(F)F)OC1(Cc1ccccc1)c1ccccc1 (configuration not stated)	97	94	99	101	96	0	LAP4-GFP pick2=112;MEP2 cherry2=106;RPL19A-GFP pick2=109;CIT2-GFP pick2=112;AGP1 GFP CP2=103
COc1ccc(CCNC(=O)c2cccnc2Cl)cc1OC	102	106	95	93	95	.
O=C(CN1C(=O)NC2(CCCCCC2)C1=O)Nc1ccc(Br)cc1Br	104	106	98	88	95	.
Cc1ccccc1-c1nc(C#N)c(N2CCCCC2)o1	104	111	103	100	99	.
